Assay results taken from article PMC13494018.
Unmarked numbers belong to inactive results. No rule for the calls is given here.

Biological target: VTCN1, Q7Z7D3
Sequence (Q7Z7D3 whole entry): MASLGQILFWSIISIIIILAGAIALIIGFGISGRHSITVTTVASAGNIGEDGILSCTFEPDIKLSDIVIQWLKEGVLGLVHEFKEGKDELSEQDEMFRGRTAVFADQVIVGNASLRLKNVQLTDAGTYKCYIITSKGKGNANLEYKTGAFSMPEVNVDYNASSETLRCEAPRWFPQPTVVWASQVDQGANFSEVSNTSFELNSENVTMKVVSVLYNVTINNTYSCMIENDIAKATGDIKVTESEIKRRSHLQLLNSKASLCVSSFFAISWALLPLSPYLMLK

Binder | binding in a display sort
design_607_777643b9-bd23-49d1-80ae-2b1434974efa_2300_dldesign_0_cycle1_af2pred (protein) GKKEEAKKYAEEAKKKIKELAKKAEKSTDEEEVKKLAEKARELAKKAIEYAKKELTPEEAAKVAKELSEAAHEAHEAAAIGLFNIRKK | not found
design_607_777643b9-bd23-49d1-80ae-2b1434974efa_2270_dldesign_0_cycle1_af2pred (protein) AAADATVDAAIAKLRALGKEYPEGADAFNQLADNLKKAAAKAKTPEAKIAAAKKAMATAEHILKTTKEAEERAKKRKEEEEK | not found
design_607_777643b9-bd23-49d1-80ae-2b1434974efa_2448_dldesign_0_cycle1_af2pred (protein) SAEEEAKKLLEEAKKLAEEAGKSKDPEEAEKLAREAIKLAEKAAKLGLKEEASKVAHLARENLAEAQYRYRKEKK | not found
design_607_777643b9-bd23-49d1-80ae-2b1434974efa_2342_dldesign_0_cycle1_af2pred (protein) SEAQKEGKAFSAMMKTASEKGKELSKKTGTPLAEMAKIVQDIADAYAKGPEEIKKVAKTPEAKELATAAYDTYEKTYKA | not found
design_608_fd41b8f9-4da9-4c78-93ec-aaa316ed4933_209_dldesign_0_cycle1_af2pred (protein) AEEEEEKKREKLLEEAKKLGKEAAKYVKKAIAKGKTEEATALAAEASKALLALYDLDAAGEPYEKAKAEYDKIKELTEKIKALAE | not found
design_608_fd41b8f9-4da9-4c78-93ec-aaa316ed4933_3_dldesign_0_cycle1_af2pred (protein) GMEEESKAYKEALDKLSELGKEAEKAAKKGNEEVRKKLLKLKEEAEKKLDEGFEKGKEAAKEAKKFIEEKLKEVKKLLKELE | not found
design_608_fd41b8f9-4da9-4c78-93ec-aaa316ed4933_446_dldesign_0_cycle1_af2pred (protein) LEATAEAYAEAILHAGEEAAKVAKKLSEELAEEVRKKAEEFAKKALDDPSKAKEYLKKAREYFKKVVEEVKEKL | not found
design_607_777643b9-bd23-49d1-80ae-2b1434974efa_2272_dldesign_0_cycle1_af2pred (protein) NTQKAADKFSEAVRNLREAAKLGGEEVKEMAEKAILAAADDPEKGVEQAEKLLKYVKENVSEEVAKLVEEALKNFKEMAKLLN | not found
design_608_fd41b8f9-4da9-4c78-93ec-aaa316ed4933_922_dldesign_0_cycle1_af2pred (protein) GETEKLREEAQKLMDEAVDLLDKAKTEEEVEKAVEIAEEAYKVAAKATPEIAESALKGYKGLKKMAEEIKKVLKK | not found
design_607_777643b9-bd23-49d1-80ae-2b1434974efa_2248_dldesign_0_cycle1_af2pred (protein) AAAEAAAKAKEAAKKAAAIAKEGIAKQEKAAKEGDAEKVREIAKEVRTKLAAEAKATPEGAKAYAAAAHDVYEAAAEYSQEAKKAK | not found
design_608_fd41b8f9-4da9-4c78-93ec-aaa316ed4933_161_dldesign_0_cycle1_af2pred (protein) ITEEQKKVAEKLVERAEEVGKKAIEAGYPELGKKVLELAKETRKALEVSAEEAAKKAAELAQLKAEAEFEIKK | not found
design_607_777643b9-bd23-49d1-80ae-2b1434974efa_2236_dldesign_0_cycle1_af2pred (protein) EAKKYAEKAEKLAKEAEESTDDYEKAKKYAEEARKYAKKAVAYAKANPEDKEAKELAKKAIEAAHKAQEALAEAKAN | not found
design_608_fd41b8f9-4da9-4c78-93ec-aaa316ed4933_178_dldesign_0_cycle1_af2pred (protein) AATEEANKALLEAKEAIVDAYNEKYKLDPEEGKKLRKELLKKLAEAYASENAAEKLKEIKKEAKKLAEEYEKKN | not found
design_607_777643b9-bd23-49d1-80ae-2b1434974efa_2486_dldesign_0_cycle1_af2pred (protein) AAEKEAAKAEAAKLVEEAADAAVEKGAEGVEAIIKELEKAAKAASPEARVYYEKAIRTAKSLAEDVKELEN | not found
design_607_777643b9-bd23-49d1-80ae-2b1434974efa_2298_dldesign_0_cycle1_af2pred (protein) VTPEELAEAAKKKDELLDAAFAALQAAKTVEEVEAVAKEFLAKAEELGKDPRYAAAAESFKKILTRMKEAAVKAIK | not found
design_608_fd41b8f9-4da9-4c78-93ec-aaa316ed4933_228_dldesign_0_cycle1_af2pred (protein) GEEVIKEIAEEEIKEAEKTLKEAEKLLKKGGTEEAKEAVEKAKEYIKKGKEKLEEGDYKTAYSLATLGKHNAEIAIKLIKEKN | not found
design_607_777643b9-bd23-49d1-80ae-2b1434974efa_2143_dldesign_0_cycle1_af2pred (protein) GMEEEEKRREELKKKAEELIKKAHEAYENSAEASVTNKEAAEIYREAAKLYKKAAEAYRSGEKVEEGEKYEEEAKAKEKEAKALLEK | not found
design_608_fd41b8f9-4da9-4c78-93ec-aaa316ed4933_71_dldesign_0_cycle1_af2pred (protein) AKEEKEKEIEKLKKKAERLAERAKKVAEEAEKAGFEEVAKKIKEKAKELEKAAESMKEDYEKGKKEASEKAGELSEVMAEAKYLLAKK | not found
design_608_fd41b8f9-4da9-4c78-93ec-aaa316ed4933_199_dldesign_0_cycle1_af2pred (protein) AEEYRKKAKELAEKAKKYVEKLKADPENAEEYYKKAVEYIHKLYELAAEAESEGHPEVAKEIRELARKIGEEAKKAYEEVKA | not found

Binder | binding in a display sort
design_608_fd41b8f9-4da9-4c78-93ec-aaa316ed4933_627_dldesign_0_cycle1_af2pred (protein) SEKKKVGEEAYKVASRALSIAYAKGDKEFEEKAEELLEKVEEVKKNGNLEEAKKALEEAKALLKEAEKLAKER | not found
design_608_fd41b8f9-4da9-4c78-93ec-aaa316ed4933_544_dldesign_0_cycle1_af2pred (protein) AAAAAAEAAAKVAKVKELAKEAAEDPSKAPEVYKEGKKIADAATPETAAAIAAEMHKGHEERAENSWKRSRE | not found
design_608_fd41b8f9-4da9-4c78-93ec-aaa316ed4933_913_dldesign_0_cycle1_af2pred (protein) ATLAELSAAFAKAYELIAEGEKASPEEGVKLMEKAKEEVEAARKLAEASADKEAALAGVERLAKRVEENKAKAEAKLKAA | not found
design_608_fd41b8f9-4da9-4c78-93ec-aaa316ed4933_536_dldesign_0_cycle1_af2pred (protein) NNAEASKLAHEGYEYRAEGAQLSKKNPAKAAVLFEEAAKKFAEAAKLAEDPEDKKLLQAYADRALAEAKKAAAEAAKALA | not found
design_608_fd41b8f9-4da9-4c78-93ec-aaa316ed4933_750_dldesign_0_cycle1_af2pred (protein) GEETEKLKKELEKAEKEAKEALKKAKELTKEEAKKLLSEQAAKVAELAAESSKDKEVSKEAKKVLKEVRKEGKEILEEK | not found
design_608_fd41b8f9-4da9-4c78-93ec-aaa316ed4933_615_dldesign_0_cycle1_af2pred (protein) DPAEELAKKLLEIADLAAKPETLEKALEEAEKLKEEALKLAEKYADDPALKKKYLKAAKTAESFIEDIKRSKEL | not found
design_607_777643b9-bd23-49d1-80ae-2b1434974efa_2203_dldesign_0_cycle1_af2pred (protein) SAVEKEKEELKKEVEEAKKEAEKVIAGGTLEEGAKVADKAYQLAAEAASLGPEAEDIEKEAREVARRLREYGKERRA | not found
design_607_777643b9-bd23-49d1-80ae-2b1434974efa_2234_dldesign_0_cycle1_af2pred (protein) SAAVKAAAEKAIAAFEAVAKKAKKAAEEGAKPEEVEKLRKELEKARKAGKEVAKKAAADPELVKKLSNAAFEAYEAIAEAAFAA | not found
design_608_fd41b8f9-4da9-4c78-93ec-aaa316ed4933_704_dldesign_0_cycle1_af2pred (protein) DAAAATARALADQAVAAGKAGEEGDLATAKAARETLAALREELRKLVEEDPSVAPYASAGMAEGYQAIAEGFKKNS | not found
design_608_fd41b8f9-4da9-4c78-93ec-aaa316ed4933_796_dldesign_0_cycle1_af2pred (protein) EEAKEKAKKLEEEALKKAKEAGELIGKPKQVVHLTKLAIEDPELIPLAKKAILEAAKELKKKDPEKGKKAEELAKEMEKYVKEANKLK | not found
design_607_777643b9-bd23-49d1-80ae-2b1434974efa_2258_dldesign_0_cycle1_af2pred (protein) AAVEEAKAALKKRYEKALKLAKEASEELYKEVVEKYKEYVAAAEAAKDPAEKVAALTAGNAFMYELIAEARSEIERKKEE | not found
design_608_fd41b8f9-4da9-4c78-93ec-aaa316ed4933_287_dldesign_0_cycle1_af2pred (protein) MEAENMEKAIKKLREGKAALKTTPEEAARVLRAQAKELKELAKKSSPENAAFMETQAKAMEKKAKELEAKAAA | not found
design_608_fd41b8f9-4da9-4c78-93ec-aaa316ed4933_323_dldesign_0_cycle1_af2pred (protein) VLEEVLKLGKEAAEALLKPNGKEEAAKLVEEAEKVVKSHPNAPTEASYVLVTMRRAVRKPDHEEGAKRVREAVEEAE | not found
design_608_fd41b8f9-4da9-4c78-93ec-aaa316ed4933_509_dldesign_0_cycle1_af2pred (protein) EEEKSKLTREAADAVRTFGKNATKARPEMSRLEVMDKIDAGLENPELLKETTEEYAEAAKEKGLEEDAEKIKESGKILLKYVKE | not found
design_608_fd41b8f9-4da9-4c78-93ec-aaa316ed4933_669_dldesign_0_cycle1_af2pred (protein) KEELKKALEKTRKEVKAAAAGKPQDVIDVIRKGAKEAEKLNKNAGILLEAAANRAEFAGATPAEAAAIALKAIERAEKE | not found
design_608_fd41b8f9-4da9-4c78-93ec-aaa316ed4933_581_dldesign_0_cycle1_af2pred (protein) SEELEKVKKLLEKGIETAKKNPVKGASLLLKAEHMAKQLAEKKKGTEEAKELEELSKKAKEEFDKAAKKISE | not found
design_608_fd41b8f9-4da9-4c78-93ec-aaa316ed4933_265_dldesign_0_cycle1_af2pred (protein) GLKEELRKLATQYMHEAAEYAAEAEHLANRGGDLAEVEEAAKKAKEYAEKSIELMKEAGTEEEYEKAKKVAEKLIARAEAALKKK | not found
design_607_777643b9-bd23-49d1-80ae-2b1434974efa_2469_dldesign_0_cycle1_af2pred (protein) KKITMEEQETLVNSSDDAAYYDVINTPEAAEKAKEAKATRDSLVAKWKAEDPEGGEKLKKVADHIYENSYKISKRILEEKKE | not found
design_607_777643b9-bd23-49d1-80ae-2b1434974efa_2358_dldesign_0_cycle1_af2pred (protein) MEEEAKRILEEAEKKAKEAEAIAKSGKNTKEAEKLAREALKLVKENAPIIPKEEALKAAKKALEVLFEATEAAN | not found
